# Laboratory results as given in PubChem BioAssay AID803 (The Scripps Research Institute Molecular Screening Center, 2007).
# Out of some 140,000 compounds screened, about 680 (0.49%) were called active. This is one part of a sample in which actives are shown more often than they occur. Rule as the data show it: active = activation above about 5% (passing the limit was not always enough); inactive = the rest.
# Biological target: Galanin receptor type 2 (Homo sapiens) (UniProt O43603)
# Test: human galanin receptor 2 activators – cell-based, primary screen (AID 803);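 also: 0% = vehicle buffer wells and 100% = reference agonist at full effect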
# Conditions: GALR2-expressing cells, agonist activation read-out; at 5.6 µM; stronger effect = higher value
# Chain of Galanin receptor type 2 (Homo sapiens) (O43603 whole entry, looked up): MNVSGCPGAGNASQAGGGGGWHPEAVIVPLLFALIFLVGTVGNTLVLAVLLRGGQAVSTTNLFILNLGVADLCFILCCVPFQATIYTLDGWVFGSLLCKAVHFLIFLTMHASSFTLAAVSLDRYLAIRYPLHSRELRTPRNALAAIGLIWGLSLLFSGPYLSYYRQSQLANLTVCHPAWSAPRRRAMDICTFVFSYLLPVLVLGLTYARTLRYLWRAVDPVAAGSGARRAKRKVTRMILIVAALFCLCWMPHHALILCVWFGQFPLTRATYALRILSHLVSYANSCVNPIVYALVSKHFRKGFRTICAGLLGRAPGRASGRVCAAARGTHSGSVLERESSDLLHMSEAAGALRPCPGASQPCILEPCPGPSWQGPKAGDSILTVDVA
row,SMILES,activation
1,CCOC(=O)Cc1csc(NC(NC(=O)OCC)(C(F)(F)F)C(F)(F)F)n1,-2.02% (inactive)
2,Cc1cc(O)ccc1NC1=CC(=O)CC(C)(C)C1,-0.24% (inactive)
3,C=CCn1c(CCNC(=O)c2cccs2)n[nH]c1=S,-1.14% (inactive)
4,CCCOc1ccc(C(=O)C(CCC(CNCC)C(=O)c2ccc(OCCC)cc2)CNCC)cc1 (stereo not drawn),24.7% (active)
5,CC(=O)NNC1=Nc2ccccc2N(C)C(C)C1 (stereo not drawn),-1.09% (inactive)
6,CCN(c1ccccc1)S(=O)(=O)c1ccc(C(=O)Nc2nccs2)cc1,-3.23% (inactive)
7,COc1cc(NS(=O)(=O)c2ccc(N=Cc3c(C)[nH]n(-c4ccccc4)c3=O)cc2)nc(OC)n1,-4.11% (inactive)
8,CC(=O)Nc1ccc(/C(C)=N/NC(=O)CN(c2ccccc2Br)S(C)(=O)=O)cc1,-0.42% (inactive)
9,CC(=O)c1ccc(NC(=O)Nc2ccc([N+](=O)[O-])cc2C)cc1,-1.71% (inactive)
10,CCOc1ccccc1NC(=O)CCc1ccc(C)o1,-0.84% (inactive)
11,O=C(COC(=O)Cn1cnc2ccccc2c1=O)NCC12CC3CC(CC(C3)C1)C2,-1.72% (inactive)
12,COc1cccc(/C=N/Nc2ncc(C(F)(F)F)cc2Cl)c1O,0.04% (inactive)
13,CN(c1ccccc1)c1nc(N)c([N+](=O)[O-])c(NCc2ccco2)n1,1.08% (inactive)
14,C=CCN(CC=C)S(=O)(=O)c1ccc(C(=O)Nc2nc3c(s2)CCc2ccccc2-3)cc1,9.18% (active)
15,O=C(O)c1ccc(NC(=O)c2cccs2)cc1,-3% (inactive)
16,CCCCN1C(=O)c2ccc(C(=O)Nc3ccc(S(=O)(=O)N(C)C)cc3)cc2C1=O,-1.35% (inactive)
17,O=c1cc(CO)oc(C(Nc2cccc([N+](=O)[O-])c2)c2ccccn2)c1O (stereo not drawn),0.7% (inactive)
18,COc1cc2c(cc1/C=C1/NC(=O)N(c3ccccc3)C1=O)OCO2,1.22% (inactive)
19,CCc1ccc(-c2cc(C(=O)NN3CCN(C)CC3)c3ccccc3n2)cc1,0.42% (inactive)
20,COc1ccccc1C1CC(=O)n2c(nc(-c3ccccc3)c2-c2ccccc2)S1 (stereo not drawn),-1.18% (inactive)
21,CCOC(=O)Cc1csc(NC(=O)C(C)(C)C)n1,6.79% (active)
22,COc1cc(NC(=S)NCCSc2ccc(C)cc2)cc(OC)c1,-1.5% (inactive)
23,COc1cccc(C(=O)c2cc3ccc(O)cc3oc2=O)c1,2.29% (inactive)
24,CCOc1cc(C2C(C(=O)OC)=CN(C3CCCC3)C=C2C(=O)OC)cc(Br)c1O,2.25% (inactive)

row,SMILES,activation
1,C=CCOc1nc2c(c(=O)n(C)c(=O)n2C)n1Cc1ccc(Cl)cc1Cl,1.61% (inactive)
2,C=C(C)c1cccc(C(C)(C)NC(=O)NC2CCCC2)c1,-1.16% (inactive)
3,Cc1ccc(C(=O)NC(=S)NCCN2CCOCC2)cc1,-1.71% (inactive)
4,N#Cc1c(C(F)(F)F)cc(-c2ccccc2)nc1SCC(=O)N1CCOCC1,-2.74% (inactive)
5,CCNc1nc(NC(C)C)nc(N2CC(=O)N(CC(=O)OCC)C2=N)n1,0.96% (inactive)
6,NNC(=O)c1ccc(Cl)cc1Cl,0.25% (inactive)
7,C/C(=N\N=C(N)N)c1ccc(Cl)cc1,-2.59% (inactive)
8,CC(C)(C)SCCNC(=O)c1cccc([N+](=O)[O-])c1,-0.73% (inactive)
9,O=C(NN1C(=O)C2C3C=CC(C3)C2C1=O)c1ccco1 (stereo not drawn),-0.17% (inactive)
10,COc1cc(NC(=S)NNC(=O)CC(C)C)c(OC)cc1Cl,-0.97% (inactive)
11,Cc1[nH]c2ccccc2c1/C=N\NC(=O)Cn1nnc(-c2ccccc2)n1,5.32% (active)
12,Cc1ccsc1C(C(=O)NC1CCCCC1)N(C(=O)Cc1cccs1)C1CC1 (stereo not drawn),0.48% (inactive)
13,O=C(NCCc1ccccc1)/C(=C\c1ccc([N+](=O)[O-])cc1)NC(=O)c1ccccc1,-1.62% (inactive)
14,CCCCNS(=O)(=O)c1ccc2nc(SCC(=O)Nc3cc(C)cc(C)c3)[nH]c2c1,-1.87% (inactive)
15,CCCn1c(=O)c2c(C(F)(F)F)cc(-c3cccs3)nc2n(CCC)c1=O,6.87% (active)
16,C/C(CCC(=O)OC[C@H]1O[C@H](C#Cc2ccccc2)C=C[C@@H]1Oc1ccc(C)cc1)=N\OC[C@@H](O)[C@H]1O[C@@H]2OC(C)(C)O[C@@H]2[C@H]1O,-0.18% (inactive)
17,CCN(C(=O)CSc1ncn[nH]1)c1cccc2ccccc12,144% (active)
18,CCOc1ccccc1NC(=O)c1cccnc1,0.49% (inactive)
19,Cc1cc(F)ccc1S(=O)(=O)N1CCCOC1CNC(=O)C(=O)NCCC1=CCCCC1 (stereo not drawn),-0.65% (inactive)
20,CCOC(=O)c1oc2c(CN3CCN(C)CC3)c(O)ccc2c(=O)c1-c1ccc(Br)cc1,-1.12% (inactive)
21,O=C1N(c2ccc(Cl)cc2)C(c2ccc(Cl)cc2)N2CCCN12 (stereo not drawn),-0.59% (inactive)
22,Cc1cccc(C(=O)NC(=S)N2CCN(c3ccc([N+](=O)[O-])cc3)CC2)c1,0.09% (inactive)
23,O=S(=O)(O)c1nc2ccccc2n1Cc1ccc(Cl)cc1,-2.3% (inactive)
24,Cc1nc2nc(SCC(=O)NCc3ccco3)nn2c(C)c1Cc1ccccc1,0.05% (inactive)

row,SMILES,activation
1,O=C(CSc1ncn[nH]1)Nc1ccnc2ccccc12,-2.63% (inactive)
2,CCOc1cc(NC(=O)c2cnccn2)c(OCC)cc1NC(=O)c1ccc(C)cc1,22.8% (active)
3,O=C(Nc1ccccc1F)c1ccccc1-c1ccccc1,-0.61% (inactive)
4,Cc1ccc(CCC(=O)Nc2ncc(Cc3cc(Cl)ccc3Cl)s2)o1,8.73% (active)
5,CC(C)(C)OC(=O)c1c(N)n(CCCN2CCCC2=O)c2nc3ccccc3nc12,3.75% (inactive)
6,CC1(C)CC(=O)C=C(NCCN2CCNCC2)C1,33.1% (active)
7,CCOC(=O)Cc1csc(NC(=O)Nc2ccccc2)n1,-2.31% (inactive)
8,Cc1cccc(OCC(O)Cn2c(=N)n(CCN3CCOCC3)c3ccccc32)c1 (stereo not drawn),-1.56% (inactive)
9,O=[N+]([O-])c1ccccc1SNc1ccccn1,10.3% (active)
10,COc1ccc(Cl)cc1C(=O)NCc1cn(C)nc1C,-0.07% (inactive)
11,Cc1cccn2c(=O)c3cc(C#N)c(=O)n(CCCN4CCOCC4)c3nc12,2.81% (inactive)
12,Cc1cccn2c(=O)c3cc(C#N)c(=NC(=O)c4cccnc4)n(CC4CCCO4)c3nc12 (stereo not drawn),7.52% (active)
13,CC(C)Cn1c(N)c(C(=O)NCc2cccs2)c2nc3ccccc3nc21,29.6% (active)
14,CCOc1ccc(C(O)Cn2c(=N)n(CCN3CCCCC3)c3ccccc32)cc1 (stereo not drawn),25.8% (active)
15,CCc1nnc(NC(=O)C2CC(=O)N(c3ccc4c(c3)OCCO4)C2)s1 (stereo not drawn),0.1% (inactive)
16,Cc1ccc(Cc2c(C)nc3nc(SCC(=O)NCCN4CCOCC4)nn3c2C)cc1,24.8% (active)
17,CSc1nc(C)cc(SC(C(C)=O)C(=O)Nc2ccccc2)n1 (stereo not drawn),-0.36% (inactive)
18,CCc1nnc(NS(=O)(=O)c2ccc(N=Cc3c(C)[nH]n(-c4ccc(C)cc4)c3=O)cc2)s1,-3.95% (inactive)
19,CCOc1ccc2nc(SC(CC)C(=O)Nc3cc(C)on3)sc2c1 (stereo not drawn),-1.01% (inactive)
20,CC(C)C(=O)Nc1cccc(NC(=O)c2ccc([N+](=O)[O-])cc2Cl)c1,7.57% (active)
21,CC1(C)CC(=O)C=C(NCCCNC2CCCCC2)C1,-0.48% (inactive)
22,COc1ccc(S(=O)(=O)NC(C)C(=O)Nc2cccc([N+](=O)[O-])c2)cc1 (stereo not drawn),-0.92% (inactive)
23,CCOc1ccc(C(=O)Nc2cc(OC)ccc2OC)cc1,-2.67% (inactive)
24,Nc1nc(SCC(=O)NNc2c(Cl)cc(Cl)cc2Cl)n[nH]1,-0.67% (inactive)

row,SMILES,activation
1,C/C(CC(=O)Nc1cccc(F)c1)=N\NC(=O)C(=O)NC1CCCCC1,-0.33% (inactive)
2,CCOC(=O)c1c(C)c(C(=O)NCCc2ccc(S(N)(=O)=O)cc2)c(C)n1CC,-2.14% (inactive)
3,Cc1ccc2nc(-c3ccccc3)cc(C(=O)O)c2c1,-0.75% (inactive)
4,Cc1ccc2nc(NC(=O)C3CCN(S(=O)(=O)c4ccc5c(c4)oc(=O)n5C)CC3)sc2c1,-1.18% (inactive)
5,CCc1ccc(-c2nn(-c3ccccc3)cc2CSC(=N)N)cc1,5.34% (active)
6,COc1ccc(NC(=S)SC)cc1OC,-0.23% (inactive)
7,Cc1ccc(S(=O)(=O)N2CCN(CC(=O)N/N=C/c3cc([N+](=O)[O-])ccc3Cl)CC2)cc1,-0.78% (inactive)
8,Cc1csc(NC(=S)Nc2cccc(Cl)c2)n1,-0.28% (inactive)
9,C=CCN(CC=C)S(=O)(=O)c1ccc(C(=O)Nc2sc3c(c2C(N)=O)CCCCC3)cc1,-0.72% (inactive)
10,COc1ccc(NC(=O)CN2C(=O)C(c3ccccc3)=NC23CCCCCC3)cc1OC,-2.09% (inactive)
11,N#Cc1c(N)n(CCOC(=O)c2ccc(Cl)cc2)c2nc3ccccc3nc12,7.76% (active)
12,CCOc1ccc(NC(=O)COc2ccc(C(=O)NC3CCCc4ccccc43)cc2OC)cc1 (stereo not drawn),-0.21% (inactive)
13,O=C(CSc1ccccc1)Nc1cc(Cl)ccc1Oc1ccccc1,-0.74% (inactive)
14,Cc1cc(C)nc(-n2ncc3c2CC(c2ccc(C(C)C)cc2)CC3=O)n1 (stereo not drawn),0.11% (inactive)
15,CC(=O)CCC(=O)c1ccc2ccccc2c1,-2.23% (inactive)
16,Cc1ccccc1C(CC(=O)c1cccs1)C(C#N)C#N (stereo not drawn),-0.23% (inactive)
17,O=C(Nc1cccc2ncccc12)c1ccc(-c2ccc(Cl)cc2Cl)o1,-3.29% (inactive)
18,CCC(C)C(=O)Nc1cc([N+](=O)[O-])ccc1Cl (stereo not drawn),-0.24% (inactive)
19,CC(=O)c1sc(N/N=C\c2ccc(C)cc2)nc1C,2.02% (inactive)
20,COC(=O)c1cc2nc(-c3ccccc3)cc(C(F)(F)F)n2n1,-0.55% (inactive)
21,N#Cc1ccccc1NC(=O)c1cccc(COc2ccc(Cl)cc2Cl)c1,-1.81% (inactive)
